# Bioassay records from PubChem.
# KinaseGlo FLuc – blocks Kinase-Glo luciferase, a counter-screen artifact | Q27757 | Kinase-Glo luciferase, ATP luminescence, 8 min | Potency, µM (doses to about 38.3 µM), for inactives: at the top dose activity change, negative = inhibition, most hits filed as inhibitors | 200,000 compounds, 0.28% hits | AID 1379; further: on the % scale 0 is the no-effect control and ±100 the full control effect; nearly all actives have a fitted effect of over 60% in size
#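 Inhibition of Kinase-Glo luciferase light generation was assessed at 10 uM ATP in pH 7.2 imidazole buffer, with luminescence measured after eight minutes at ambient temperature.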
# FLuc counter – counter-screen for miR-21 project: firefly luciferase inhibitors or activators; P08659; purified FLuc, Km substrates, luminescence inhibition; Potency, µM (highest dose often 57.5 µM), without a hit: top-dose activity change, negative = inhibition, usual class: inhibitors; 360,000 compounds, 6.9% hits; AID 588342;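 further: plate controls were vehicle for no effect and reference inhibitor for full effect; nearly all actives have a fitted effect of over 55% in size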
# Target sequence (P08659 whole entry, looked up): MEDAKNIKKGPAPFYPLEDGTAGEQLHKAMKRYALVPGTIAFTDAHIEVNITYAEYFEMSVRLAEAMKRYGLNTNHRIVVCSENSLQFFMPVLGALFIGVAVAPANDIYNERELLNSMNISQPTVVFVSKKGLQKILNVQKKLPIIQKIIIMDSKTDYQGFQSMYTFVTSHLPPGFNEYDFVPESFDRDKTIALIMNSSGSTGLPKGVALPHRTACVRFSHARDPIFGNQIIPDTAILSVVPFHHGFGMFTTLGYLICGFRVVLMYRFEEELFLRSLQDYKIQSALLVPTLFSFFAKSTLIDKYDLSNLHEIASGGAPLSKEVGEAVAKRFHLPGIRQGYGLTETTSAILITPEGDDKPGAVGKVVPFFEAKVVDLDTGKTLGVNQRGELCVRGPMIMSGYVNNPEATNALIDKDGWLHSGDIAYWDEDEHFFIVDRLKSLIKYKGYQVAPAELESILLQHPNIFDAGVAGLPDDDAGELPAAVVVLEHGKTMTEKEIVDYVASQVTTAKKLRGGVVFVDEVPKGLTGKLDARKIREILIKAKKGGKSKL
#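 Purified P. pyralis luciferase (10nM final) with 10uM D-luciferin and 10uM ATP (Km levels) in 50mM Tris acetate pH 7.5, 10mM Mg acetate, 0.01% Tween-20, 0.05% BSA; qHTS 6-point titration, ~60 µM downward; luminescence read.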
# Rab9 promoter act – Rab9 promoter activation | Potency, µM (titrated, usually from 9.22 µM), for inactives: at the highest dose activation, negative = inhibition, usual class: activators | AID 485297 | Huh7 Rab9 promoter-luciferase reporter, luminescence, 24 h | 320,000 compounds, 2.8% hits; further: % of control where 0% means no effect; nearly all actives have a fitted effect of over 60% in size
#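 Cells were plated at 1500 per well in reduced-serum medium with 10% FBS and left 2 h. Compound in DMSO was then added for 24 h at 37 °C. Reporter signal was read by luminescence after 10 min with luciferase detection reagent.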
# ELG1 genotox – genotoxicity induction in ELG1-luciferase HEK293T cells | Potency, µM (titrated, usually from 46 µM), without a hit: at the top dose activity change, positive = activation, actives largely listed as activators | 330,000 compounds, 1.3% hits | AID 504466 | HEK293T ELG1-luciferase reporter, luminescence, 16 h; further: % of control where 0% means no effect; nearly all actives have a fitted effect of over 60% in size
#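 After overnight (16 hr) compound treatment at 37 °C, ELG1-luciferase HEK293T cells were lysed with ONE-Glo; luminescence quantified 30 min later at room temperature.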
# SMN2 splice up – enhancers of SMN2 splice variant expression; HEK293 SMN2-luciferase splicing reporter, luminescence, 30-36 h; Potency, µM (series often up to 46.1 µM), for inactives: top-dose activity change, positive = activation, hits mostly activators; 210,000 compounds, 2.8% hits; AID 1458; further: % of control where 0% means no effect; nearly all actives have a fitted effect of over 55% in size
#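 HEK293 cells carry an SMN2 […]–luciferase reporter in which exon 7 inclusion puts luciferase in frame. Cells were plated 10-12 h before compound addition, then incubated 30-36 h at 37C. ONE-Glo luminescence was read; sodium butyrate at 4.5 mM final served as control.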
# NPC1 prom act – activators of NPC1 promoter; Potency, µM (doses to about 9.22 µM), for inactives: at the top dose activation, usual class: activators; Huh7 NPC1 promoter luciferase reporter, 24 h; 320,000 compounds, 2.4% hits; further: % of control where 0% means no effect; nearly all actives have a fitted effect of over 60% in size
#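 In 1536-well qHTS, Huh7 cells harboring an NPC1 promoter–luciferase construct received compound for 24 h; activation was quantified by luminescence following luciferase reagent addition.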
# The depositor's hits bear a star; ? = inconclusive; . = not tested or not shown. Sampled rows, rich in hits. Any-hit rate of the full collection: about 7.5%. The call rests on the fitted dose curve; in most records, active means well fitted curve in the direction sought with a large enough effect; inconclusive means small, poorly fitted or top-dose-only effect, or another doubt; inactive means no such curve, though single readings can be large; an effect the other way counts as inactive or inconclusive. Potency means the concentration at half of the fitted maximal effect.
SMILES,KinaseGlo FLuc,FLuc counter,Rab9 promoter act,ELG1 genotox,SMN2 splice up,NPC1 prom act
O=C(NNC(=S)NC1CCCCC1)c1ccc(Cl)s1,-1%,?,?,-2%,13µM*,27%
CN(C)c1ccc(-c2nc3ccccn3c2Nc2ccc3c(c2)OCCO3)cc1,.,2.4µM*,.,.,?,.
COCCNC(=O)C(c1cccnc1)N(Cc1ccccc1)C(=O)Cn1nnc2ccccc21 (stereo unspecified),4%,?,?,?,26%,18%
COCCn1c(C)cc(C2=NNC(=Nc3ccc(OC)cc3)SC2)c1C,-4%,?,?,-2%,11%,-2%
CCN1C(=O)/C(=C/C=C2/Sc3ccccc3N2CCO)SC1=S,?,-15%,1%,11%,-48%,0%
COc1cc(OC)cc(C(=O)Nc2ccccc2-c2nc3ccccc3s2)c1,.,-4%,.,.,-13%,.
COc1cc2sc(-c3ccc(S(C)(=O)=O)cc3)c(C#CCO)c2cc1OC,.,.,.,1%,.,.
COc1ccc(C(=O)Cn2c(=N)n(C)c3ccccc32)cc1,.,8.5µM*,?,?,.,26%
CC1CCN(S(=O)(=O)c2ccc3c(ccn3CCC(=O)NCc3ccccc3F)c2)CC1,.,-10%,.,.,.,.
O=C(NCc1ccccc1)Nc1cccn(Cc2ccc(F)cc2)c1=O,2%,?,-3%,0%,-48%,0%
CCN(CC)S(=O)(=O)c1ccc(NC(=O)c2ccc(N3CCCC3=O)cc2)cc1,.,.,.,2%,.,.
Cc1cccc(NC(=O)NC2CCCCCCC2)c1,.,11µM*,3.5µM*,?,.,1.6µM*
Cc1ccc2oc(C(=O)Nc3ccc(S(=O)(=O)Nc4onc(C)c4C)cc3)c(C)c2c1,.,7.6µM*,?,?,.,24%
COc1ccc(C2=CSC3=NNC4(CCCCC4)NN23)cc1,3%,?,?,9%,5%,-11%
COc1cccc(C2=NN(C(C)=O)C(c3cn(-c4ccccc4)nc3-c3cccs3)C2)c1 (stereo unspecified),.,0%,.,.,17%,.
COc1cc(OC)c(C(=O)N/N=C/c2ccoc2)cc1OC,.,-8%,7%,?,.,0%
O=C(NCc1ccccn1)Nc1cccc(Cl)c1,-4%,19µM*,15%,?,3%,1%
Fc1ccccc1-c1cc2ccccc2cn1,.,4.8µM*,-1%,?,.,?
Cc1ccc(NC(=O)COc2cccc(/C=C3\SC(=S)N(CCC(=O)O)C3=O)c2)cc1Cl,.,?,?,10%,.,16%
CCn1c(SCC(=O)Nc2cccc(Cl)c2)nnc1-c1nonc1NC(C)=O,.,-7%,.,.,.,.
CCOc1ccccc1NC(=O)c1nn(-c2ccc(C)cc2)c(=O)n(C)c1=O,.,-2%,.,.,.,.
CCOc1ccc(-n2nc(CO)c(C(=O)NCc3cccc(OC)c3)n2)cc1,.,15µM*,.,.,-14%,.
Cc1nccn1CCCNC(=O)CC1C(=O)NCCN1Cc1ccc(F)cc1Cl (stereo unspecified),.,0%,8%,10%,.,0%
O=C(Nc1ccccc1)c1ccc(-c2ccc(F)cc2)s1,-5%,?,?,7.3µM*,?,?
Cc1coc2c1c(C)cc1oc(=O)c(CC(=O)NCC(=O)O)c(C)c12,.,?,-10%,3%,.,-4%
SMILES,KinaseGlo FLuc,FLuc counter,Rab9 promoter act,ELG1 genotox,SMN2 splice up,NPC1 prom act
Cc1ccc(C)c(C(=O)CSc2nc3cc(C(=O)NC4CCCC4)ccc3c(=O)n2CC2CCCO2)c1 (stereo unspecified),.,-2%,.,.,.,.
COc1ccc2c(c1)CC/C(=C/c1cc(OC)c(OC)c(OC)c1)C2=O,3%,-16%,1%,-12%,-58%,4%
O=C(Nc1ccc2[nH]ncc2c1)c1ccccc1,.,13µM*,3.2µM*,?,.,2.8µM*
O=C(Nc1ccc(C(=O)N2CCCCC2)cc1)C1=CSCCO1,.,12µM*,?,?,.,2.8µM*
Cn1c(=O)n(C)c2cc(NS(=O)(=O)c3ccc(Br)cc3)c(NCc3ccccc3)cc21,.,?,.,.,7.1µM*,.
O=C(CN1C(=O)NC2(CCCc3ccccc32)C1=O)N1CCCCC1 (stereo unspecified),.,1%,-2%,0%,.,-1%
O=C(CSc1nc2sc3c(c2c(=O)n1-c1ccccc1)CCCC3)N/N=C/c1ccc(C(=O)O)cc1,.,-7%,-1%,2%,.,-8%
O=C(CSc1nnc(-c2cccnc2)o1)Nc1ccccc1Br,.,1%,9%,4%,.,-1%
CCOc1ccc(NS(=O)(=O)c2ccc(-c3ccc(=O)[nH]n3)o2)cc1,.,2%,1%,0%,.,-3%
CCCN1CCN(CC2=C(C(=O)OCC)C(c3ccc(OC(C)C)cc3)NC(=O)N2)CC1 (stereo unspecified),.,-8%,.,.,0%,.
COc1cccc(CNC(=O)CN(c2ccc(C(C)C)cc2)S(=O)(=O)c2c(C)noc2C)c1,.,-1%,2%,-3%,1%,-1%
COc1cccc(-c2nc3ccc(O)cc3c(=O)o2)c1,4%,4.8µM*,2%,1%,-10%,-3%
COc1ccc(-n2nc3ccc(N)cc3n2)cc1Cl,.,1.5µM*,14%,?,.,21%
O=C(Nc1ccc(NC(=O)c2ccccc2F)cc1)c1cccs1,.,-15%,3.5µM*,?,.,?
CCCCN(C)C(=O)C1CCCN(c2ncnc3onc(-c4ccc(F)cc4)c23)C1 (stereo unspecified),.,-8%,.,.,.,.
Clc1ccc2nc(COc3ccccc3)[nH]c2c1,.,12µM*,?,?,.,-1%
Cc1ccc(C2CC(=O)C=C(Nc3ccc(Cl)cc3)C2)cc1 (stereo unspecified),6%,-1%,1%,2%,-3%,1%
CCCCC(=O)Nc1nnc(S(=O)(=O)N(CC)c2ccccc2)s1,.,0%,-1%,-3%,.,0%
CC(C)c1ccc(OCC(=O)Nc2ccncc2)cc1,.,5.4µM*,0%,3%,.,4%
O=C(Nc1nccs1)c1ccc2ccccc2n1,.,3.4µM*,?,?,.,4µM*
CCC(=O)c1ccc(OCC(=O)Nc2ccc3c(c2)OCCO3)cc1,.,.,.,14%,.,.
Cc1ccccc1NC(=O)C(=O)Nc1ccccc1C,.,?,0.89µM*,?,.,1.3µM*
O=C(CCN1C(=O)/C(=C/c2ccc(Cl)cc2)SC1=S)Nc1cccc(C(=O)O)c1,.,15µM*,-3%,-4%,.,2%
